High-throughput results: PubChem BioAssay, National Center for Advancing Translational Sciences (NCATS)
HP1b chromo inh: HTS for Inhibitors of HP1-beta Chromodomain Interactions with Methylated Histone Tails. AlphaScreen HP1-beta / biotin-H3K9me3 peptide binding. Potency, µM (series often up to 114 µM), actives largely listed as inhibitors. actives 0.56% (n = 390,000); also: nearly all actives have a fitted effect of over 70% in size
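Compound inhibition of the preformed complex between 50 nM HP1-beta and 50 nM biotinylated H3K9me3 peptide was read by AlphaScreen. Buffer was PBS pH 7.4 with 0.01% Tween-20. Incubations ran 30 min at room temperature, with 10 ug/mL donor/acceptor beads.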
L3MBTL1 inh: qHTS Assay for the Inhibitors of L3MBTL1 | Lethal(3)malignant brain tumor-like protein 1 (Homo sapiens), Q9Y468 | actives 0.66% (n = 230,000) | AID 485360, 2010 | Potency, µM (highest dose often 57.1 µM), actives largely listed as inhibitors | AlphaScreen L3MBTL1–H3K9me1 peptide binding; also: nearly all actives have a fitted effect of over 60% in size
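AlphaScreen proximity signal between nickel-chelate acceptor and streptavidin donor beads (final 10 ug/mL) reports binding of 50 nM L3MBTL1 to 75 nM biotin-H3 K9me1 peptide; complex incubated with compounds 30 min at room temperature; cefsulodin titration as control.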
JMJD2A Tudor inh: qHTS Assay for Inhibitors of JMJD2A-Tudor Domain; AlphaScreen JMJD2A-Tudor / H3K4me3 peptide binding; actives 4.4% (n = 390,000); Potency, µM (doses to about 114 µM), most hits filed as inhibitors; Lysine-specific demethylase 4A (Homo sapiens), O75164; also: nearly all actives have a fitted effect of over 50% in size
GLS inh: qHTS for Inhibitors of Glutaminase (GLS); Potency, µM (top dose mostly 45.5 µM), actives largely listed as inhibitors; GLS enzymatic activity, qHTS titration; actives 0.21% (n = 410,000); Glutaminase kidney isoform, mitochondrial (Homo sapiens), O94925
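Assay buffer: 45 mM KH2PO4 pH 8.2, 0.02% Tween-20. hKGA acts on L-glutamine (1 mM solution added); product glutamate is reported by an oxidase/peroxidase Amplex Red coupling, with fluorescence taken at baseline and 30 min.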
BAZ2B block: qHTS Assay for Inhibitors of BAZ2B; Bromodomain adjacent to zinc finger domain protein 2B (Homo sapiens), Q9UIF8; AlphaScreen BAZ2B-H3K14Ac peptide displacement; Potency, µM (series often up to 114 µM), hits mostly inhibitors; actives 4.4% (n = 360,000); also: nearly all actives have a fitted effect of over 60% in size
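Multi-concentration screen (max 110 uM) measuring displacement of acetylated histone H3 peptide from BAZ2B by AlphaScreen, using 50 nM protein, 50 nM peptide and 10 ug/mL streptavidin donor plus Ni-chelate acceptor beads.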
G9a inh: qHTS Assay for Inhibitors of Histone Lysine Methyltransferase G9a | Histone-lysine N-methyltransferase EHMT2 (Homo sapiens), Q96KQ7 | G9a H3K9 monomethylation, AlphaScreen, 2 h | Potency, µM (highest dose often 102 µM), most hits filed as inhibitors | actives 8.8% (n = 350,000) | AID 504332, 2011; also: nearly all actives have a fitted effect of over 75% in size
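Quantitative HTS format: methyltransferase activity on a biotin-tagged H3K9 peptide is measured by AlphaScreen, using a rabbit anti-monomethyl-H3K9 antibody with streptavidin donor and anti-IgG acceptor beads. Final levels are 20 nM enzyme, 500 nM peptide, 20 uM SAM; 2 h RT.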
Hits are given with their value; [ ] = remark or other dose. Compounds with a hit are over-represented: about 10% of the library has one in this group of screens. Calls follow the shape of the dose curve; as a rule, active = well fitted curve in the direction sought with a large enough effect; inconclusive = small, poorly fitted or top-dose-only effect, or another doubt; inactive = no such curve, though single readings can be large; an effect the other way counts as inactive or inconclusive.

For Cc1cccc(C(=O)Nc2ccc3oc(-c4ccncc4)nc3c2)c1 the results were HP1b chromo inh inactive, JMJD2A Tudor inh inactive, GLS inh inactive, BAZ2B block inactive and G9a inh inactive.
`CCC(=O)c1ccc(OCC(=O)OCC(=O)N2CCN(c3ccc(OC)cc3)CC2)cc1` gave HP1b chromo inh inactive, L3MBTL1 inh inactive, JMJD2A Tudor inh inactive, GLS inh inactive, BAZ2B block inactive and G9a inh inactive[2.33 µM].
Screening COc1ccc(CC(=O)Nc2sc3c(c2C(=O)Nc2cccc(C)c2)CCCCC3)cc1 returned HP1b chromo inh inactive, JMJD2A Tudor inh inactive, GLS inh inactive, BAZ2B block inactive and G9a inh inactive.
For CC(C(=O)N(C)Cc1ccccc1)N1CCN(C/C=C/c2ccccc2)CC1 (stereo not given) the results were HP1b chromo inh inconclusive, L3MBTL1 inh inactive, JMJD2A Tudor inh 1.6µM, GLS inh inactive, BAZ2B block 35µM and G9a inh 20µM.
COc1ccc(C(=S)N2CCCCCC2)cc1 was read as HP1b chromo inh inconclusive, L3MBTL1 inh inconclusive, JMJD2A Tudor inh 89µM, GLS inh inactive, BAZ2B block inactive and G9a inh 6.3µM.
Screening CC(=O)Nc1ccc(S(=O)(=O)NNC(=O)c2cccc(Cl)c2)cc1 returned HP1b chromo inh inactive, L3MBTL1 inh inactive, JMJD2A Tudor inh inactive, GLS inh inactive, BAZ2B block inactive and G9a inh 5.6µM.
COc1cc(CNc2ccc(N3CCCC3)cc2)ccc1OCc1ccccc1F was read as HP1b chromo inh 20µM, L3MBTL1 inh inconclusive, JMJD2A Tudor inh 11µM, GLS inh inactive, BAZ2B block 25µM and G9a inh 10µM.
Screening CCN(CCNCC(O)COCc1ccc(Cl)cc1)c1cccc(C)c1 (stereo not given) returned HP1b chromo inh 39.8µM, L3MBTL1 inh inactive, JMJD2A Tudor inh 0.891µM, GLS inh inconclusive, BAZ2B block 20µM and G9a inh 7.94µM.
Screening Nc1nonc1-n1nnc(C(=O)N/N=C\c2cccc(Cl)c2)c1CN1CCOCC1 returned HP1b chromo inh inactive, JMJD2A Tudor inh inactive, GLS inh inactive, BAZ2B block inactive and G9a inh 39.8µM.
`C/C(CC(=O)Nc1cc(C)ccn1)=N\NC(=O)c1cccc(C)c1` gave HP1b chromo inh inactive, JMJD2A Tudor inh inactive, GLS inh inactive, BAZ2B block 89.1µM and G9a inh inactive.
CC(C)N1CCN(S(=O)(=O)c2ccccc2)CC1 was read as HP1b chromo inh inconclusive, L3MBTL1 inh inactive, JMJD2A Tudor inh 28.2µM, GLS inh inactive, BAZ2B block inconclusive and G9a inh 22.4µM.
CC(C)NC(=O)C1CCC(Cn2c(=O)c3sccc3n(CC(=O)N3CCCC3)c2=O)CC1 (stereo not given) was read as HP1b chromo inh inactive, JMJD2A Tudor inh inactive, GLS inh inactive, BAZ2B block inactive and G9a inh inactive.
CCc1nc(-c2cc(S(=O)(=O)N3CCN(c4ccccc4F)CC3)ccc2OC)no1 was read as HP1b chromo inh inactive, JMJD2A Tudor inh inactive, GLS inh inactive, BAZ2B block inactive and G9a inh inactive.
CCn1cc2nc(SCC(=O)Nc3ccccc3C(F)(F)F)n(Cc3ccc(C)cc3)c(=O)c2n1 was read as HP1b chromo inh inactive, JMJD2A Tudor inh inactive, GLS inh inactive, BAZ2B block inconclusive and G9a inh inconclusive.
O=C(C1=C(Nc2ccccc2)c2ccccc2S(=O)(=O)N1)c1ccccc1 was read as HP1b chromo inh inconclusive, L3MBTL1 inh inactive, JMJD2A Tudor inh inconclusive, GLS inh inactive, BAZ2B block inactive and G9a inh 25µM.
For COc1ccc(CCNC(=O)c2cc(-c3ccc(C)c(C)c3)nc3ccccc23)cc1OC the results were HP1b chromo inh inactive, JMJD2A Tudor inh inactive, GLS inh inactive, BAZ2B block inactive and G9a inh inconclusive.
For CC(/C=C1\SC(=S)N(NC(=O)c2ccccc2C)C1=O)=C\c1ccccc1 the results were HP1b chromo inh inconclusive, L3MBTL1 inh inactive, JMJD2A Tudor inh inconclusive, GLS inh inactive, BAZ2B block inconclusive and G9a inh 28µM.
For O=C(NCc1ccccc1)C12CN(Cc3ccccc3)CC1C(c1cccc([N+](=O)[O-])c1)=NO2 (stereo not given) the results were HP1b chromo inh inactive, L3MBTL1 inh inactive, JMJD2A Tudor inh inactive, GLS inh inactive, BAZ2B block inconclusive and G9a inh 8.9µM.
For Cc1ccn2c(=S)[nH]nc2c1 the results were GLS inh inactive.
